High-throughput results from PubChem.
PDI inh – blocks human protein disulfide isomerase activity; PDI insulin aggregation turbidity, A650, 90 min; P07237; inhibition, % at 10 µM; 350,000 compounds, 0.052% hits;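 active means mean inhibition across replicates of 30% or more, whatever share of single replicates reach that level; inconclusive means mean inhibition below 30% while every single replicate reaches 30%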
ERAP1 HTS inh – ERAP1 (human) enzyme inhibition | Q9NZ08 | recombinant ERAP1, Leu-AMC fluorescence, 60 min | inhibition, % at 10.7 µM | 340,000 compounds, 0.15% hits | AID 652197;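 active means mean replicate inhibition of at least 30%, or all replicates individually reaching that 30% level; inactive means mean below 30% and not every replicate reaching it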;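 further: 0% = neutral control wells and 100% = L-leucinethiol positive control wells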
Target sequence (Q9NZ08 whole entry, looked up): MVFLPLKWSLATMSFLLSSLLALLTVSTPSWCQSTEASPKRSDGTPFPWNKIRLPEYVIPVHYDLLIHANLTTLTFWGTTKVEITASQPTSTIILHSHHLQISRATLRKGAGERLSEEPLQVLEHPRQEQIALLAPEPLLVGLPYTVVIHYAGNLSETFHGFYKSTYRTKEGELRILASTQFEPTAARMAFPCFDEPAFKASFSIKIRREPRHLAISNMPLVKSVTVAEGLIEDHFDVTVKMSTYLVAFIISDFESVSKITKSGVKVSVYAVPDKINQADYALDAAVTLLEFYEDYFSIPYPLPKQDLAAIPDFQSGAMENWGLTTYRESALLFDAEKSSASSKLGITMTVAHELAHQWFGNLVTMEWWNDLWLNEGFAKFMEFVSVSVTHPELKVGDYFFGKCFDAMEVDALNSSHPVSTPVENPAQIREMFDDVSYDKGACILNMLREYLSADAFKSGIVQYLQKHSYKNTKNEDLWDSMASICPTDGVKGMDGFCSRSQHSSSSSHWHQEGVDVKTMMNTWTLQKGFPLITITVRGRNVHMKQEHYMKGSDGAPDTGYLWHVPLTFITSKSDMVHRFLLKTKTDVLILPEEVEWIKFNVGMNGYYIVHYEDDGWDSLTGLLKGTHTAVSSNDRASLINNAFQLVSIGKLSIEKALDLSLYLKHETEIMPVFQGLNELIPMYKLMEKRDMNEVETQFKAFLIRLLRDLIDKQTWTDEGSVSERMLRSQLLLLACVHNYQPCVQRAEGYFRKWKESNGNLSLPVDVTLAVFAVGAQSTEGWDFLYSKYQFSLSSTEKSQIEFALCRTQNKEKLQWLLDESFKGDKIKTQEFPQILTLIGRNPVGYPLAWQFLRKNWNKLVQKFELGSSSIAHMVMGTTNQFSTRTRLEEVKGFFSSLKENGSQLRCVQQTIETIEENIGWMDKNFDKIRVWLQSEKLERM
AF4-AF9 inh – inhibitors of human MLL-AF4/AF9 interaction; AlphaScreen, biotin-AF4 peptide binding to FLAG-AF9; inhibition, % at 10 µM; 350,000 compounds, 0.47% hits;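 active means every replicate reaching a set inhibition limit, whatever the replicate mean, cut at about 25% in these data; inconclusive means mean inhibition reaches that limit but some replicates miss it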;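 further: 0% = plate neutral control median and 100% = total signal loss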
DENV2 CPE – inhibitors of DENV2 cytopathic effect; DENV2-infected cells, cytopathic effect rescue, plate reader; CPE inhibition, % at 9.99 µM; 350,000 compounds, 1.7% hits; in the data active means CPE inhibition above about 20%, passing the limit was not always enough; inconclusive means no clear call, values can overlap the other calls; tested in BHK-21 cells;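 further: 0% = median of neutral control wells and 100% = median of positive control wells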
ERp5 inh – blocks human ERp5 reductase activity on insulin | ERp5 insulin aggregation, absorbance 650 nm, 90 min | inhibition, % at 9.99 µM | 350,000 compounds, 0.05% hits | AID 651711;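 active means mean replicate inhibition above about 25%, with every replicate also reaching it, limit read from the data, passing the limit was not always enough; inconclusive means only one of those two criteria met; inactive means neither criterion met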
* hit, by the source's call; ? = inconclusive; nt = not tested or not shown. Only some compounds are listed: those with a hit (about 1.8% of all), similar ones and a draw of the others.

SMILES	PDI inh	ERAP1 HTS inh	AF4-AF9 inh	DENV2 CPE	ERp5 inh
Cc1ccccc1-c1ccc([C@H]2[C@@H](CO)N3CCCCN(C(=O)Nc4cccc(F)c4)C[C@H]23)cc1	nt	-1	10	45*	-5
C[C@@H]1CN([C@H](C)CO)C(=O)c2cccc(NC(=O)Nc3ccc(C(F)(F)F)cc3)c2O[C@@H]1CN(C)C(=O)Nc1cccc2ccccc12	nt	-1	5	12	1
CC1(C)C[C@H](O)[C@]2(CO)[C@H](O)C[C@]3(C)C(=CCC4[C@@]5(C)CC[C@H](O)C(C)(C)C5CC[C@]43C)[C@@H]2C1 (stereo partly specified)	-9	-2	46*	-17	3
Cc1cccc(S(=O)(=O)N2CCCCN3[C@H](CO)[C@@H](c4ccc(-c5ccccc5)cc4)[C@@H]3C2)c1	nt	4	-6	1	-2
C=C(C)C(=O)Oc1ccc(N=Nc2ccc(C)cc2)ccc1=O	-3	1	28*	0	-2
C[C@H](CO)N1C[C@H](C)[C@@H](CN(C)S(=O)(=O)c2ccc(Cl)cc2)OCCCC[C@H](C)Oc2ccc(NC(=O)c3ccncc3)cc2C1=O	nt	3	4	-1	-10
CC(C)C[C@@H](CNCC(=O)[C@H](CC(C)C)NC(=O)c1[nH]cnc1C(=O)N[C@@H](C)CN)NC(=O)c1nc[nH]c1C(=O)N[C@@H](CC(C)C)C(=O)O	4	-45	1	-12	0
C[C@@H]1CN([C@@H](C)CO)C(=O)c2cc(N(C)C)ccc2O[C@@H]1CN(C)Cc1ccc(-c2ccccc2)cc1	nt	-5	48*	5	2
CCC(=O)Nc1ccc2c(c1)C(=O)N(C)[C@@H]1CC[C@H](CC(=O)NC3CCCC3)O[C@H]1CO2	nt	3	-1	43*	-3
COc1cccc(-c2ccc3c(c2)[C@@H]2[C@@H](CCN2C(=O)c2ccc(F)cc2)[C@H](CO)N3)c1	nt	-1	-4	-19	-4
O=C(CN1CCOCC1)N1CCCCN2[C@H](CO)[C@H](c3ccc(C#Cc4ccccc4)cc3)[C@@H]2C1	nt	1	-1	31*	-1
CN(C)C(=O)c1ccc(-c2ccc([C@@H]3[C@@H](CO)N4CCCCN(S(C)(=O)=O)C[C@H]34)cc2)cc1	nt	-1	30*	-11	2
COc1ccc(Cl)cc1N(C(=O)c1ccco1)C(C(=O)NC1CCCC1)c1ccncc1 (stereo unspecified)	-8	0	-3	3	2
Cn1cccc1/C=N/NC(=O)c1cc(-c2cccs2)nc2ccccc12	8	-1	32*	1	1
Cc1ccc(NC(=O)c2ccc3c(c2)OCO3)cc1Cl	0	-1	-3	22*	3
COCC(=O)N1C[C@@H](C)[C@@H](OC)CN(C)C(=O)c2ccc(NC(=O)c3ccccc3)cc2OC[C@@H]1C	nt	2	-11	1	1
O=C(Nc1ccccc1N1CCOCC1)C1=NN(c2ccccc2)C(=O)CC1	5	3	6	69*	5
CO[C@@H](C(=O)N(C)C[C@H]1OCc2ccccc2-c2c(n(C)c3ccccc23)C(=O)N([C@@H](C)CO)C[C@@H]1C)c1ccccc1	nt	-4	-13	?	-2
CN(C(=O)CSc1nncn1-c1ccccc1)C1CCS(=O)(=O)C1 (stereo unspecified)	-4	-2	7	3	3
COc1ccccc1Nc1nc(NCCCCO)nc(N2CCCC2)n1	-4	1	-19	86*	1
O=C(Cc1ccccc1)N1C[C@H]2[C@@H](c3ccccc31)[C@@H](CO)N2C(=O)c1cccc(F)c1	nt	-1	-4	37*	-1
O=C(C[C@@H]1CC[C@H](NC(=O)Nc2ccccc2F)[C@H](CO)O1)NCc1ccc(F)cc1	nt	0	-1	-5	-4
CCOc1ccc(/C=C/C(=O)N(CC)CC(=O)Nc2c(F)cccc2F)cc1OC	11	1	1	1	5
CCCC#Cc1ccc2c(c1)O[C@@H](CN(C)C(=O)Nc1ccc(OC)cc1)[C@H](C)CN([C@H](C)CO)S2(=O)=O	nt	-1	3	2	7
O=C(N[C@@H]1CC[C@H](CCn2cc(-c3cccnc3)nn2)O[C@@H]1CO)c1ccccc1F	nt	-1	4	?	-2
SMILES	PDI inh	ERAP1 HTS inh	AF4-AF9 inh	DENV2 CPE	ERp5 inh
CO[C@H]1CN(C)C(=O)c2cc(NC(=O)CC(F)(F)F)ccc2OC[C@@H](C)NC[C@H]1C	nt	3	-9	26*	-1
Cc1cc(S(=O)(=O)NC(=O)[C@H]2O[C@@H](n3ccc(=O)[nH]c3=O)[C@H](O)[C@@H]2O)ccc1Br	nt	-5	nt	20*	-2
COCC(=O)N1C[C@@H]2[C@H](c3ccccc31)[C@H](CO)N2C(=O)Nc1ccccc1Cl	nt	1	-2	27*	-1
CN1[C@@H]2c3ccc(C4=CCCC4)c(=O)n3C[C@@H]2[C@@H](CO)[C@@H]1C(=O)NCc1ccccc1F	nt	4	1	50*	-2
CCCN(C)C[C@@H]1OCCCC[C@@H](C)Oc2ccc(NC(=O)Nc3ccc4c(c3)OCO4)cc2C(=O)N([C@H](C)CO)C[C@H]1C	nt	0	25*	-13	-4
CCN1/C(=c2/s/c(=C3/C(=O)N(c4ccccc4)N=C3C)n(CC)c2=O)C=Cc2ccccc21	3	-2	4	-4	2
O=C(CN1CCN(C(c2ccccc2)c2ccccc2)CC1)N1CCOCC1	-6	-8	-1	23*	-3
CC(=O)/C(C#N)=C1\NC(=O)C(Cc2ccccc2Cl)S1 (stereo unspecified)	8	nt	nt	nt	nt
CCCC(=O)Nc1ccc2c(c1)C(=O)N(C)C[C@@H](OC)[C@@H](C)CN(C)[C@@H](C)CO2	nt	-5	2	2	2
C[C@H]1CN([C@@H](C)CO)C(=O)c2cccc(NC(=O)C3CC3)c2O[C@@H]1CN(C)C(=O)NC1CCCCC1	nt	-3	-3	54*	2
C/C=C/c1ccc([C@H]2[C@@H](CO)N(CC3CCCC3)[C@@H]2CNC(=O)NC(C)C)cc1	nt	1	9	-8	3
C[C@@H]1CCCCO[C@@H](CN(C)C(=O)Nc2ccc3c(c2)OCO3)[C@H](C)CN([C@@H](C)CO)C(=O)c2cc(NC(=O)Nc3ccc(F)cc3)ccc2O1	nt	-2	-3	-2	1
CCN(CC)CCN1C(=O)/C(=C\c2ccc(Cl)c([N+](=O)[O-])c2)SC1=Nc1ccc(OC)cc1	-2	15	19	-1	0
CS(=O)(=O)N1CCCCN2[C@H](CO)[C@H](c3ccc(C4=CCCC4)cc3)[C@@H]2C1	nt	2	-5	29*	2
O=C(c1cccc(-c2cccc3nccn23)c1)N1CCOCC1	-1	0	2	33*	-2
